# Experimental data as given in PubChem BioAssay (NCATS).
# Records with an inconclusive call do not appear. A number with no mark means an inactive call. Activity calls are given as the source filed them. Calls follow the shape of the dose curve; as a rule, active = well fitted cell-killing curve with a large enough effect; inconclusive = small, poorly fitted or top-dose-only effect, or effect the other way; inactive = no such curve, though single readings can be large or run the other way.
# Tests used:
# [1] = Quantitative High-Throughput drug screen in 47 multiple myeloma cell lines against the NCATS MIPE library collection: MM1R_ATCC cell viability assay (AID 1918981); also: nearly all actives have a fitted effect of over 35% in size
# Summary of the method: (§1)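 qHTS format: cells plated (500/well), pin-dosed with MIPE 4.0 compounds, kept 48 h at 37 °C. Readout was CellTiter-Glo luminescence, median RLU.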
# [2] = Quantitative High-Throughput drug screen in 47 multiple myeloma cell lines against the NCATS MIPE library collection: LP1_DSMZ cell viability assay (AID 1918982); also: nearly all actives have a fitted effect of over 35% in size
# Summary of the method: as §1
# [3] = Quantitative High-Throughput drug screen in 47 multiple myeloma cell lines against the NCATS MIPE library collection: KMS28PE_JCRB cell viability assay (AID 1918983); also: nearly all actives have a fitted effect of over 35% in size
# Summary of the method: as §1
# [4] = Quantitative High-Throughput drug screen in 47 multiple myeloma cell lines against the NCATS MIPE library collection: KMS34_JCRB cell viability assay (AID 1918985); also: nearly all actives have a fitted effect of over 40% in size
# Summary of the method: as §1
# [5] = Quantitative High-Throughput drug screen in 47 multiple myeloma cell lines against the NCATS MIPE library collection: OCIMY7_PLB cell viability assay (AID 1918987); conditions: OCI-MY7 myeloma viability, CellTiter-Glo ATP, 48 h; viability (% of DMSO): at 45.8 µM (top of the series); also: nearly all actives have a fitted effect of over 65% in size
# Summary of the method: as §1
# [6] = Quantitative High-Throughput drug screen in 47 multiple myeloma cell lines against the NCATS MIPE library collection: OCIMY5_PLB cell viability assay (AID 1918988); also: nearly all actives have a fitted effect of over 65% in size
# Summary of the method: as §1
# [7] = Quantitative High-Throughput drug screen in 47 multiple myeloma cell lines against the NCATS MIPE library collection: OPM1_PLB cell viability assay (AID 1918989); also: nearly all actives have a fitted effect of over 40% in size
# Summary of the method: as §1
# [8] = Quantitative High-Throughput drug screen in 47 multiple myeloma cell lines against the NCATS MIPE library collection: SKMM1_PLB cell viability assay (AID 1919863); conditions: SKMM1 myeloma viability, CellTiter-Glo ATP, 48 h; viability: hits give low values; also: nearly all actives have a fitted effect of over 35% in size
# Summary of the method: as §1
# [9] = Quantitative High-Throughput drug screen in 47 multiple myeloma cell lines against the NCATS MIPE library collection: U266_ATCC cell viability assay (AID 1919864); also: nearly all actives have a fitted effect of over 35% in size
# Summary of the method: as §1
# [10] = Quantitative High-Throughput drug screen in 47 multiple myeloma cell lines against the NCATS MIPE library collection: XG6_PLB cell viability assay (AID 1919865); also: nearly all actives have a fitted effect of over 40% in size
# Summary of the method: as §1
# [11] = Quantitative High-Throughput drug screen in 47 multiple myeloma cell lines against the NCATS MIPE library collection: XG1_PLB cell viability assay (AID 1919866); also: nearly all actives have a fitted effect of over 35% in size
# Summary of the method: as §1
# [12] = Quantitative High-Throughput drug screen in 47 multiple myeloma cell lines against the NCATS MIPE library collection: VP6_DJ cell viability assay (AID 1919867); also: nearly all actives have a fitted effect of over 40% in size
# Summary of the method: as §1
# [13] = Quantitative High-Throughput drug screen in 47 multiple myeloma cell lines against the NCATS MIPE library collection: PE2_PLB cell viability assay (AID 1919869); also: nearly all actives have a fitted effect of over 35% in size
# Summary of the method: as §1
# [14] = Quantitative High-Throughput drug screen in 47 multiple myeloma cell lines against the NCATS MIPE library collection: PCM6_Riken cell viability assay (AID 1919870); also: nearly all actives have a fitted effect of over 30% in size
# Summary of the method: as §1
# [15] = Quantitative High-Throughput drug screen in 47 multiple myeloma cell lines against the NCATS MIPE library collection: RPMI8226_ATCC cell viability assay (AID 1919871); also: nearly all actives have a fitted effect of over 30% in size
# Summary of the method: as §1
# [16] = Quantitative High-Throughput drug screen in 47 multiple myeloma cell lines against the NCATS MIPE library collection: OPM2_DSMZ cell viability assay (AID 1919872); also: nearly all actives have a fitted effect of over 30% in size
# Summary of the method: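 We plated 500 myeloma cells per well, pinned in MIPE 4.0 compounds, and incubated for 48 hours at 37C. ATP was then quantified with CellTiter-Glo, with DMSO and media-only wells defining 100% and 0%.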
# [17] = Quantitative High-Throughput drug screen in 47 multiple myeloma cell lines against the NCATS MIPE library collection: KMS11_JCRBsus cell viability assay (AID 1919873); also: nearly all actives have a fitted effect of over 50% in size
# Summary of the method: as §1
# [18] = Quantitative High-Throughput drug screen in 47 multiple myeloma cell lines against the NCATS MIPE library collection: KMS28BM_JCRB cell viability assay (AID 1919874); also: nearly all actives have a fitted effect of over 35% in size
# Summary of the method: as §1
# [19] = Quantitative High-Throughput drug screen in 47 multiple myeloma cell lines against the NCATS MIPE library collection: L363_DSMZ cell viability assay (AID 1918984); also: nearly all actives have a fitted effect of over 40% in size
# Summary of the method: as §1
# [20] = Quantitative High-Throughput drug screen in 47 multiple myeloma cell lines against the NCATS MIPE library collection: UTMC2_PLB cell viability assay (AID 1919868); conditions: CellTiter-Glo ATP luminescence, 48 h; viability (% of DMSO control): at 45.8 µM (top of the series); also: nearly all actives have a fitted effect of over 55% in size
# Summary of the method: as §1
# Potency is read from the fitted curve at half-maximal effect.
smiles,measurement,setting,value
c1cncc(CN2CCC(n3ncc4c(N5CCOCC5)nc(-c5ccc6[nH]ccc6c5)nc43)CC2)c1,Potency,[1],5.9 µM (active)
same,Potency,[2],5.9 µM (active)
same,Potency,[3],6.62 µM (active)
same,Potency,[4],5.9 µM (active)
same,Potency,[5],9.35 µM (active)
same,Potency,[6],13.2 µM (active)
same,Potency,[7],2.64 µM (active)
same,Potency,[8],23.5 µM (active)
same,Potency,[9],5.26 µM (active)
same,Potency,[10],1.66 µM (active)
same,Potency,[11],0.935 µM (active)
same,Potency,[12],3.32 µM (active)
same,Potency,[13],1.48 µM (active)
same,Potency,[14],11.8 µM (active)
same,Potency,[15],6.62 µM (active)
same,Potency,[16],14.8 µM (active)
same,Potency,[17],0.59 µM (active)
same,Potency,[18],11.8 µM (active)
Nc1ccn(C2CO[C@H](CO)O2)c(=O)n1 (some centres not stated),Potency,[1],inactive
same,Potency,[2],inactive
same,Potency,[3],inactive
same,Potency,[19],inactive
same,Potency,[9],inactive
same,Potency,[10],inactive
same,Potency,[11],inactive
same,Potency,[13],inactive
same,Potency,[14],inactive
same,Potency,[15],inactive
same,Potency,[16],inactive
same,Potency,[17],inactive
same,Potency,[18],inactive
CC(=O)NCC(=O)N1[C@H]2CC[C@H]1c1cc(Nc3ncc(C(F)(F)F)c(NC4CCC4)n3)ccc12,Potency,[1],2.35 µM (active)
same,Potency,[2],7.43 µM (active)
same,Potency,[3],4.18 µM (active)
same,Potency,[19],0.935 µM (active)
same,Potency,[5],0.0935 µM (active)
same,Potency,[6],1.18 µM (active)
same,Potency,[7],0.59 µM (active)
same,Potency,[8],20.9 µM (active)
same,Potency,[10],1.18 µM (active)
same,Potency,[11],0.332 µM (active)
same,Potency,[12],0.833 µM (active)
same,Potency,[13],1.66 µM (active)
same,Potency,[14],1.87 µM (active)
same,Potency,[16],1.48 µM (active)
same,Potency,[17],0.0662 µM (active)
COc1cc(C=CC(=O)CC(=O)C=Cc2ccc(O)c(OC)c2)ccc1O,Potency,[1],7.62 µM (active)
same,Potency,[2],30.3 µM (active)
same,Potency,[3],17.1 µM (active)
same,Potency,[19],3.03 µM (active)
same,Potency,[5],2.15 µM (active)
same,Potency,[6],12.1 µM (active)
same,Potency,[7],3.82 µM (active)
same,Potency,[8],15.2 µM (active)
same,Potency,[10],10.8 µM (active)
same,Potency,[11],6.79 µM (active)
same,Potency,[12],9.59 µM (active)
same,Potency,[20],21.5 µM (active)
same,Potency,[13],4.81 µM (active)
same,Potency,[14],9.59 µM (active)
same,Potency,[16],21.5 µM (active)
same,Potency,[17],8.55 µM (active)
same,Potency,[18],10.8 µM (active)
O=C(C[C@@H]1CC=CCCC(=O)O[C@H](c2ccccc2)CNC1=O)NCc1ccc(Cl)cc1,Potency,[1],inactive
same,Potency,[2],inactive
same,Potency,[3],inactive
same,Potency,[4],inactive
same,Potency,[10],6.62 µM (active)
same,Potency,[12],13.2 µM (active)
same,Potency,[20],inactive
same,Potency,[13],9.35 µM (active)
same,Potency,[14],5.9 µM (active)
same,Potency,[15],inactive
same,Potency,[16],inactive
same,Potency,[17],inactive
same,Potency,[18],inactive
CC(=O)OC[C@@H]1O[C@@H](n2ccc(=O)[nH]c2=O)[C@H](OC(C)=O)[C@H]1OC(C)=O,Potency,[1],inactive
same,Potency,[2],inactive
same,Potency,[3],inactive
same,Potency,[4],inactive
same,Potency,[6],inactive
same,Potency,[7],inactive
same,Potency,[9],inactive
same,Potency,[10],inactive
same,Potency,[11],inactive
same,Potency,[20],inactive
same,Potency,[13],inactive
same,Potency,[14],inactive
same,Potency,[17],inactive
same,Potency,[18],inactive
Cc1ccccc1C(=O)Nc1ccc(C(=O)N2CCCC(O)c3cc(Cl)ccc32)c(C)c1 (configuration not stated),Potency,[1],inactive
same,Potency,[2],18.7 µM (active)
same,Potency,[3],inactive
same,Potency,[4],inactive
same,Potency,[7],inactive
same,viability,[8],139%
same,Potency,[9],inactive
same,Potency,[11],14.8 µM (active)
same,Potency,[15],inactive
same,Potency,[16],inactive
same,Potency,[17],inactive
same,Potency,[18],inactive
